The whole screen tested about 39,000 compounds, of which about 1,500 (3.8%) were called active. Many of the other results were omitted from the sample, so actives are more common in it than they were.

The record followed here is the antibiotic and cytotoxicity screens of Wong et al. (2023).

The test system of the test is HSkMC (human skeletal muscle cells). Briefly: cytotoxicity call (relative viability < 0.9). To be noted: 10 µM.
`C[C@@H]1CCCCO[C@@H](CN(C)Cc2ccncc2)[C@H](C)CN([C@@H](C)CO)C(=O)c2cc(NC(=O)CCC(F)(F)F)ccc2O1`: the cytotoxicity call is “inactive”.
For `COc1ccc(NC(=O)Nc2ccc3c(c2)C(=O)N([C@@H](C)CO)C[C@H](C)[C@@H](CN(C)Cc2ccc(C(F)(F)F)cc2)OCCCC[C@H](C)O3)cc1`, the cytotoxicity call is “inactive”.
With `C[C@H](CO)N1C[C@H](C)[C@H](CN(C)C(=O)NC2CCCCC2)OCc2ccccc2-c2c(n(C)c3ccccc23)C1=O` the entry was “inactive”; with `C[C@@H]1CN([C@H](C)CO)C(=O)Cc2cc(NC(=O)CCCCCC(=O)Nc3ccccc3N)ccc2O[C@H]1CN(C)Cc1ccc(C(F)(F)F)cc1`, “inactive”.
Regarding `C[C@H](CO)N1C[C@H](C)[C@H](CN(C)C(=O)Nc2ccc(C(F)(F)F)cc2)OCCCC[C@H](C)Oc2ccc(NC(=O)Nc3ccc(C(F)(F)F)cc3)cc2C1=O`, the cytotoxicity call is “active”.
Take `C[C@H](CO)N1C[C@H](C)[C@@H](CN(C)Cc2ccc(Cl)c(Cl)c2)Oc2ccc(NC(=O)Cc3cn(C)c4ccccc34)cc2CC1=O`: the cytotoxicity call is “inactive”.
With `C[C@H](CO)N1C[C@H](C)[C@H](CN(C)Cc2ccccc2)OCCCC[C@H](C)Oc2ccc(NC(=O)Nc3ccc(F)cc3)cc2C1=O` the entry was “inactive”.
For the compound `CCOCCCNc1nc2c([nH]1)c(=O)n(C)c(=O)n2C`, the cytotoxicity call is “inactive”.
With `C[C@H]1CCCCO[C@H](CN(C)Cc2ccccc2)[C@@H](C)CN([C@@H](C)CO)C(=O)c2cc(NC(=O)Nc3ccc(F)cc3)ccc2O1` the entry was “inactive”; with `C[C@@H]1CN([C@@H](C)CO)C(=O)c2cc(NC(=O)Nc3ccc(C(F)(F)F)cc3)ccc2O[C@H]1CN(C)Cc1ccncc1`, “inactive”; with `CN1CCN(C(=O)[C@H]2C[C@H]3CN(c4ncc(F)cn4)C[C@@H]3N2C)CC1`, “inactive”.
With `COc1ccc(NC(=O)Nc2ccc3c(c2)C(=O)N([C@@H](C)CO)C[C@H](C)[C@H](CN(C)C(=O)NC2CCCCC2)OCCCC[C@H](C)O3)cc1` the entry was “inactive”.
With `COc1ccc([Si](C)(C)[C@H]2[C@H](CCn3cc(CCO)nn3)O[C@@]3(C(=O)N(Cc4cccc(N5C(=O)c6cccc7cccc5c67)c4)c4ccccc43)[C@@H]2C)cc1` the entry was “inactive”; with `C[C@@H]1CN([C@@H](C)CO)C(=O)c2cc(NC(=O)Nc3cccc4ccccc34)ccc2O[C@@H]1CN(C)C(=O)Nc1cccc2ccccc12`, “active”; with `CC(C)CC#Cc1ccc2c(c1)O[C@@H](CN(C)C(=O)c1cnccn1)[C@@H](C)CN([C@H](C)CO)S2(=O)=O`, “inactive”.
On to `CC(C)(Sc1cc(C(C)(C)C)c(O)c(C(C)(C)C)c1)Sc1cc(C(C)(C)C)c(O)c(C(C)(C)C)c1` [listing 2 of 2 here], for which the cytotoxicity call is “inactive”.
On to `C[C@@H]1CN([C@@H](C)CO)C(=O)c2cc(NC(=O)Nc3ccc(C(F)(F)F)cc3)ccc2O[C@@H](C)CCCCO[C@H]1CN(C)Cc1ccccc1`, for which the cytotoxicity call is “active”.
Take `Cc1noc(C)c1S(=O)(=O)Nc1ccc2c(c1)C(=O)N([C@@H](C)CO)C[C@H](C)[C@@H](CN(C)Cc1ccc(Oc3ccccc3)cc1)O2`: the cytotoxicity call is “inactive”.
With `C[C@H]1CCCCO[C@H](CN(C)C(=O)c2ccccc2)[C@@H](C)CN([C@@H](C)CO)C(=O)c2cc(NC(=O)Nc3ccc4c(c3)OCO4)ccc2O1` the entry was “inactive”; with `Nc1ncccc1-c1nc2ccc(-c3ccccc3)nc2n1-c1ccc(C2(N)CCC2)cc1`, “active”.
With `C[C@H]1CN([C@@H](C)CO)C(=O)c2cc(NS(=O)(=O)c3ccc(F)cc3)ccc2O[C@H]1CN(C)Cc1ccc(Oc2ccccc2)cc1` the entry was “inactive”; with `C[C@@H]1CN([C@@H](C)CO)C(=O)Cc2cc(NC(=O)C3CCCCC3)ccc2O[C@H]1CN(C)C(=O)Nc1ccc(C(F)(F)F)cc1`, “inactive”.
With `COc1ccc([Si](C)(C)[C@@H]2[C@@H](CC(=O)N(CCO)Cc3ccccc3)O[C@]3(C(=O)N(C)c4c(Br)cc(C)cc43)[C@H]2C)cc1` the entry was “inactive”; with `C[C@H](CO)N1C[C@H](C)[C@@H](CN(C)Cc2ccc(Cl)c(Cl)c2)Oc2ccc(NC(=O)Nc3ccccc3)cc2CC1=O`, “inactive”; with `C[C@@H]1CN([C@@H](C)CO)C(=O)Cc2cc(NC(=O)Nc3ccc(C(F)(F)F)cc3)ccc2O[C@H]1CN(C)Cc1ccncc1`, “inactive”.
As for `C[C@@H]1CN([C@H](C)CO)C(=O)c2c(c3ccccc3n2C)-c2ccccc2CO[C@@H]1CN(C)Cc1ccc(-c2ccccc2)cc1`, the cytotoxicity call was “inactive”.
With `C[C@@H]1CCCCO[C@H](CN(C)C(=O)c2ccccc2)[C@H](C)CN([C@@H](C)CO)C(=O)c2cc(NS(=O)(=O)c3ccccc3)ccc2O1` the entry was “inactive”.
The same measure for `C[C@@H]1CCCCO[C@H](CN(C)Cc2ccncc2)[C@@H](C)CN([C@H](C)CO)C(=O)c2cc(NS(C)(=O)=O)ccc2O1`: “inactive”; for `CC(C)(Sc1cc(C(C)(C)C)c(O)c(C(C)(C)C)c1)Sc1cc(C(C)(C)C)c(O)c(C(C)(C)C)c1` [listing 1 of 2 here]: “inactive”; for `C[C@H](CO)N1C[C@H](C)[C@H](CN(C)Cc2ccncc2)OCCCC[C@H](C)Oc2ccc(NC(=O)NC3CCCCC3)cc2C1=O`: “inactive”.
For `Cc1ccc(S(=O)(=O)Nc2ccc3c(c2)C(=O)N([C@@H](C)CO)C[C@@H](C)[C@@H](CN(C)Cc2ccc(C(F)(F)F)cc2)OCCCC[C@@H](C)O3)cc1`, the cytotoxicity call is “active”.
For `C[C@@H]1CN([C@@H](C)CO)C(=O)c2cc(NC(=O)Nc3cccc4ccccc34)ccc2O[C@@H](C)CCCCO[C@@H]1CN(C)CC1CCCCC1`, the cytotoxicity call was “active”.
The same measure for `O=C(C[C@@H]1CC[C@H]2[C@@H](COC[C@H](O)CN2C(=O)c2ccccc2)O1)N1CCOCC1`: “inactive”.
The same measure for `O=C(C[C@H]1CC[C@H]2[C@@H](COC[C@@H](O)CN2C(=O)c2ccccc2F)O1)N1CCN(c2ccccc2)CC1`: “inactive”.
With `COc1ccc(NC(=O)N(C)C[C@H]2OCCCC[C@H](C)Oc3ccc(NS(=O)(=O)c4cccs4)cc3C(=O)N([C@@H](C)CO)C[C@H]2C)cc1` the entry was “inactive”; with `C[C@@H]1CCCCO[C@H](CN(C)C(=O)NC2CCCCC2)[C@H](C)CN([C@H](C)CO)C(=O)c2cc(NC(=O)NC3CCCCC3)ccc2O1`, “inactive”; with `COc1ccc2c3c([nH]c2c1)[C@H](CO)N(Cc1ccccc1)C[C@]13CCN(CC1)C(=O)Nc1cccc(c1)F`, “inactive”.
On to `C[C@@H]1CCCCO[C@@H](CN(C)Cc2ccccc2)[C@@H](C)CN([C@@H](C)CO)C(=O)c2cc(NC(=O)Nc3ccc(C(F)(F)F)cc3)ccc2O1`, for which the cytotoxicity call is “active”.
The same measure for `C[C@@H]1CN([C@@H](C)CO)C(=O)c2cccc(NC(=O)Nc3ccccc3)c2O[C@H]1CN(C)Cc1ccc(Cl)c(Cl)c1`: “inactive”; for `CC(C)(N)c1ccccc1Br`: “inactive”.
For the compound `COc1ccc(S(=O)(=O)N(C)C[C@H]2Oc3ccc(NS(=O)(=O)c4ccc(C)cc4)cc3C(=O)N([C@H](C)CO)C[C@@H]2C)cc1`, the cytotoxicity call was “inactive”.
